Structures are written as SMILES. Inconclusive results are not listed. Entries that show only a call come without a potency. A number with no mark means an inactive call. Activity calls are given as the source filed them. The call rests on the fitted dose curve; in most records, active means well fitted cell-killing curve with a large enough effect; inconclusive means small, poorly fitted or top-dose-only effect, or effect the other way; inactive means flat fitted curve, though single readings scatter.

One experiment relates to HeLa. The experiment can be described thus: Primary qHTS to identify gynecologic anti-cancer compounds using libraries of approved drugs and bioactive compounds (AID 1345084). Further: nearly all actives have a fitted effect of over 55% in size. The conditions noted are these: Gynecologic cancer cell panel viability, ATPlite luminescence, 48 h; series mostly up to 57.5 µM. In a few lines:
(§1)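 Measured: luminescence after ATPlite addition (15 min, RT). Exposure: 48 h, 37 C, 5% CO2.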
Take `CC(=O)NC(Cc1ccccc1)C(=O)O` (configuration not stated): the Potency result was “inactive”. Still for that read-out and setting: under `CC(=O)OCC(=O)[C@@]1(O)CC[C@H]2[C@@H]3CCC4=CC(=O)CC[C@]4(C)[C@H]3C(=O)C[C@@]21C` stands “inactive”; under `CNCC(O)c1ccc(O)c(O)c1` (configuration not stated), “inactive”; under `CC[C@@]1(c2ccccc2)NC(=O)N(C)C1=O`, “inactive”.

A further experiment concerns Hek293T. The experiment is described as above. The conditions noted are these: Gynecologic cancer cell panel viability, ATPlite luminescence, 48 h, control line for the selectivity index; series mostly up to 57.5 µM. In a few lines: as §1
Take `NC(=O)NC(=O)Cc1ccccc1`: the Potency entry was “inactive”. Still for that read-out and setting: under `NC(=O)NNc1ccccc1` stands “inactive”. For the compound `N[C@H](C(=O)O)c1ccc(O)cc1`, the Potency entry is “inactive”.

For the compound `NC(=O)c1ncn([C@@H]2O[C@H](CO)[C@@H](O)[C@H]2O)n1`, the Potency result was “inactive”.

For the compound `Nc1ccc(S(=O)(=O)NC(=O)c2ccccc2)cc1`, the Potency result was “inactive”.

Regarding `CCN(CC)CCNC(=O)c1c(C)[nH]c(/C=C2\C(=O)Nc3ccc(F)cc32)c1C`, the Potency result is “inactive”.

Take `N[C@H]1C(O)O[C@H](CO)[C@@H](O)[C@@H]1O` (some centres not stated): the Potency result is “inactive”. The same measure, in the same setting: under `O=S(=O)(O)NC1CCCCC1` stands “inactive”; under `OC[C@H]1O[C@@H](O[C@@H]2[C@@H](CO)O[C@](O)(CO)[C@H]2O)[C@H](O)[C@@H](O)[C@H]1O`, “inactive”. Take `C[C@@H]1CC[C@@]2(OC1)O[C@H]1C[C@H]3[C@@H]4CC[C@H]5C[C@@H](O)CC[C@]5(C)[C@H]4CC(=O)[C@]3(C)[C@H]1[C@@H]2C`: the activity change, negative = cytotoxicity is 7.28% [at 6.55 µM]. In the case of `CSc1ccc2c(c1)N(CCC1CCCCN1C)c1ccccc1S2` (configuration not stated), the Potency entry is “inactive”.

`CC1=C(CC(=O)O)c2cc(F)ccc2/C1=C\c1ccc(S(C)=O)cc1` (configuration not stated): the Potency result was “inactive”. With `CC(=O)O[C@@]12CO[C@@H]1C[C@H](O)[C@@]1(C)C(=O)[C@H](O)C3=C(C)[C@@H](OC(=O)[C@H](O)[C@@H](NC(=O)OC(C)(C)C)c4ccccc4)C[C@@](O)([C@@H](OC(=O)c4ccccc4)[C@H]21)C3(C)C`, the Potency result is “inactive”.

These data come from PubChem BioAssay (NCATS).
